Bioassay records (PubChem)
Lamin A splicing: changes lamin A minigene splicing in HeLa cells. HeLa LMNA splicing GFP/RFP minigene ratio, 48 h. Potency, µM (series often up to 46.1 µM), actives largely listed as inhibitors. actives 0.01% (n = 200,000). AID 1487; active = well fitted inhibition curve with a large enough effect in the signal ratio, with a control signal flat, not every such curve was filed as active; inconclusive = small, poorly fitted or top-dose-only effect, or effect the other way, or a change in a side signal; the % refers to the signal ratio
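S3 HeLa cells stably expressing lamin A-EGFP splicing minigene plus DsRed2, 600 cells/well, 48 h compound exposure at 37C. Laser-scanning cytometry; analysed as GFP (500-530 nm)/RFP (575-640 nm) total intensity ratio; 0.5% DMSO vehicle.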
PNC inhibitor: inhibitors of perinucleolar compartment assembly; PC3M PTB-GFP, PNC prevalence imaging, 16 h; hits give low values; activity change (PNC), negative = inhibition, % at 10 µM; actives 3.1% (n = 140,000);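 active = readout at or below -70, meaning at least 70% loss of cells showing the perinucleolar compartment, a nuclear body marking cancer cells; inconclusive = readout between -30 and a set limit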
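Compounds are pinned in duplicate onto adhered PC3M cells stably expressing GFP-tagged PTB and incubated 16 h at 37 C. Cells are then fixed, nuclei stained with Hoechst, and PNC-positive cells counted.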
ALDH1A1 block: ALDH1A1 (human) enzyme inhibition; P00352; Purified ALDH1A1, NADH fluorescence, propionaldehyde substrate; Potency, µM (doses to about 75.3 µM), most hits filed as inhibitors; actives 7.3% (n = 220,000)
HPGD inh: blocks human HPGD enzyme activity; purified HPGD, NADH fluorescence kinetic, PGE2 substrate; Potency, µM, hits mostly inhibitors; actives 4.3% (n = 150,000)
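NADH formation kinetics: reaction with 30 uM PGE2 and 1 mM NAD+ (final), 20 nM enzyme, Tris-HCl pH 8 with Tween 20, after 15 min compound preincubation at room temperature. Fluorescence change, last versus first of five reads.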
12-hLO inh: 12-hLO (ALOX12) enzyme inhibition; purified 12-hLO, xylenol orange hydroperoxide absorbance; Potency, µM (top dose mostly 57.1 µM), actives largely listed as inhibitors; actives 0.12% (n = 150,000); active = well fitted inhibition curve with a large enough effect; inconclusive = small, poorly fitted or top-dose-only effect; also: nearly all actives have a fitted effect of over 55% in size
Target sequence (P18054 whole entry, looked up): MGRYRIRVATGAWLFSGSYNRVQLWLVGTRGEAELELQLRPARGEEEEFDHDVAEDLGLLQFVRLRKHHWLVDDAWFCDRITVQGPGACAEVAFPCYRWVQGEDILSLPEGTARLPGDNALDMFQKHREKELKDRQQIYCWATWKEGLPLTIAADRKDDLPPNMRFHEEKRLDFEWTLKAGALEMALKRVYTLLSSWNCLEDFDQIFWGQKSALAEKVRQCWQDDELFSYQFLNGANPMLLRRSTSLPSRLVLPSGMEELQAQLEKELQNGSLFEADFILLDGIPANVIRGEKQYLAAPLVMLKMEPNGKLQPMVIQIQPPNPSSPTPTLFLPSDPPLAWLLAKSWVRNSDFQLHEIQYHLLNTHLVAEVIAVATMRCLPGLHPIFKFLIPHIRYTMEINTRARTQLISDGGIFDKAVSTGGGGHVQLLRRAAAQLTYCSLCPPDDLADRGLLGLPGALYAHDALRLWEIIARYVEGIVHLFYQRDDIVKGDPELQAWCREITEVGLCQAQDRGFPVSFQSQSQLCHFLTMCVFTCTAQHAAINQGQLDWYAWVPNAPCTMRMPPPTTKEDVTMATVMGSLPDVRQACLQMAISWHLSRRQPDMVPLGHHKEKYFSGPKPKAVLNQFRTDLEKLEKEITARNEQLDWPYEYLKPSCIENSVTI
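Lipoxygenase turnover measured by absorbance at 573 and 405 nm after Fe-XO development. Human 12hLO 150 nM, arachidonate 40 uM, pH 7.0 Hepes buffer with detergent; 15 min compound preincubation, 30 min reaction.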
Hits are given with their value; [ ] = remark or other dose. A selection: hits, their analogues and other compounds. The true share with any hit is near 10%. Unless noted, calls follow the shape of the dose curve; as a rule, active = well fitted inhibition curve with a large enough effect (not every such curve was filed as active); inconclusive = small, poorly fitted or top-dose-only effect, or another doubt; inactive = no such curve, though single readings can be large or run the other way.

How did NC[C@@H]1O[C@H](O[C@H]2[C@H](O)[C@@H](O[C@H]3[C@H](O)[C@H](N)C[C@H](N)[C@H]3O[C@@H]3O[C@H](CO)[C@@H](O)[C@H](O)[C@@H]3N)O[C@H]2CO)[C@@H](N)[C@H](O)[C@@H]1O do in these assays?
Lamin A splicing: inactive; ALDH1A1 block: inactive; HPGD inh: inactive; 12-hLO inh: inactive

What do the screens show for `COc1ccc(C(=O)CSc2nc(C(C)(C)C)nc3ccccc23)cc1`?
Lamin A splicing: inactive; ALDH1A1 block: 14µM

Results for O=C(/C=C/c1ccccc1)Oc1cccc(C(=S)N2CCOCC2)c1 ?
Lamin A splicing: inactive; ALDH1A1 block: 4.5µM

Results for O=C(CC1(O)C(=O)N(CCc2ccccc2)c2ccccc21)c1ccccn1 (stereo unspecified) ?
Lamin A splicing: inactive; ALDH1A1 block: inconclusive

How did CCOc1cccc(C=Nc2cc(C)cc(C)c2O)c1O do in these assays?
Lamin A splicing: inactive; PNC inhibitor: inconclusive; ALDH1A1 block: 22.4µM; HPGD inh: 11.2µM; 12-hLO inh: inactive

Results for Cc1sc(NC(=S)NC(=O)c2ccco2)c(C(N)=O)c1C ?
ALDH1A1 block: 3.2µM

Results for O=C(c1ccccc1)c1nnc(-c2ccncc2)o1 ?
Lamin A splicing: inactive; PNC inhibitor: inactive; ALDH1A1 block: inactive; HPGD inh: inactive; 12-hLO inh: inactive

How did Cc1ccc2nc(SCC(=O)NCc3ccco3)[nH]c2c1 do in these assays?
Lamin A splicing: inactive; PNC inhibitor: inactive; ALDH1A1 block: inactive; HPGD inh: inactive; 12-hLO inh: inactive

Results for CCOC(=O)c1c(NC(=O)CCCC(=O)O)sc2c1CCC2 ?
Lamin A splicing: inactive; ALDH1A1 block: inactive

Results for CC(=O)Nc1ccc(OCC(O)CN2CCN(c3ccc(Cl)cc3)CC2)cc1 (stereo unspecified) ?
Lamin A splicing: inconclusive; PNC inhibitor: -100; ALDH1A1 block: inactive; HPGD inh: inactive; 12-hLO inh: inactive

How did CCOc1ccc(N2C(=O)CC(NC3CCCCNC3=O)C2=O)cc1 (stereo unspecified) do in these assays?
Lamin A splicing: inactive; PNC inhibitor: inconclusive; ALDH1A1 block: 20µM; HPGD inh: inactive; 12-hLO inh: inactive

How did COc1cccc(C2c3[nH]c4ccccc4c3CCN2C(=O)Cn2cncn2)c1OC (stereo unspecified) do in these assays?
ALDH1A1 block: 9.46µM

Results for COc1ccc(N2CCN(C(=O)C3CCN(S(=O)(=O)c4cccc5nonc45)CC3)CC2)cc1 ?
Lamin A splicing: inactive

What do the screens show for `CCn1c(C)cc(/C=C2/NC(=O)N(Cc3ccccc3F)C2=O)c1C`?
Lamin A splicing: inconclusive; PNC inhibitor: inactive; ALDH1A1 block: 1.8µM; HPGD inh: inconclusive; 12-hLO inh: inactive

How did FC(F)Oc1ccc(-c2csc(Cc3nnc4n3CCCCC4)n2)cc1 do in these assays?
Lamin A splicing: inconclusive; PNC inhibitor: -100; ALDH1A1 block: inactive; HPGD inh: inactive; 12-hLO inh: inactive

What do the screens show for `CC(C)c1ccc(S(=O)(=O)c2cnc(SCC(=O)Nc3ccc(F)cc3F)nc2N)cc1`?
Lamin A splicing: inactive

Results for COC(=O)C1CCN(S(=O)(=O)Cc2ccccc2)CC1 ?
Lamin A splicing: inactive; PNC inhibitor: inactive; ALDH1A1 block: inconclusive; HPGD inh: 22µM; 12-hLO inh: inactive

What do the screens show for `COC(=O)C1=C(C)NC(=O)/C1=C\c1cc(C)n(-c2ccccc2C)c1C`?
Lamin A splicing: inactive; PNC inhibitor: inactive; ALDH1A1 block: inconclusive; HPGD inh: inactive; 12-hLO inh: inactive

Results for O=C(NN=C1CCCCCCC1)c1ccc2ccccc2n1 ?
Lamin A splicing: inconclusive; ALDH1A1 block: 1.6µM

What do the screens show for `COc1ccc(CN(CC2CCC(C(=O)O)CC2)C(=S)Nc2cc(C)ccc2C)cc1` (stereo unspecified)?
Lamin A splicing: inactive; ALDH1A1 block: 3.5µM

Results for CCOC(=O)c1c(N)sc(C(=O)N2CCCCCC2)c1C ?
Lamin A splicing: inconclusive; PNC inhibitor: inactive; ALDH1A1 block: inconclusive; 12-hLO inh: inactive

What do the screens show for `Cc1ccc(-c2csc(=S)n2CC(=O)OCC(=O)NCc2ccc(F)cc2)cc1`?
Lamin A splicing: inactive; PNC inhibitor: inactive; ALDH1A1 block: 13µM; HPGD inh: 16µM; 12-hLO inh: inactive

Results for CC(=O)/C=C/c1ccccc1O ?
Lamin A splicing: inconclusive; ALDH1A1 block: inactive

How did CCOC(=O)C1CCCN(C(=O)c2ccc(OCC)cc2)C1 (stereo unspecified) do in these assays?
Lamin A splicing: inactive; PNC inhibitor: inactive; ALDH1A1 block: inactive; HPGD inh: 14µM; 12-hLO inh: inactive

Results for COc1cccc(CNc2ccc(N3CCCCC3)cc2)c1OC ?
Lamin A splicing: inactive; PNC inhibitor: inactive; ALDH1A1 block: 3.98µM; HPGD inh: inactive; 12-hLO inh: inactive

What do the screens show for `C=C1CCC(=O)C(C)CCC2C1CC2(C)C` (stereo unspecified)?
Lamin A splicing: inactive; ALDH1A1 block: inactive; HPGD inh: inactive; 12-hLO inh: inactive

How did O=[N+]([O-])c1ccc(Sc2n[nH]c(-c3ccccc3)n2)nc1 do in these assays?
Lamin A splicing: inconclusive; PNC inhibitor: inactive; ALDH1A1 block: inactive; HPGD inh: 8.91µM; 12-hLO inh: inactive

What do the screens show for `CC1(C)Cc2c(sc(NC(=O)c3ccccc3Cl)c2C(=O)O)CO1`?
ALDH1A1 block: inactive

How did C[C@](N)(COP(=O)(O)O)C(=O)O do in these assays?
ALDH1A1 block: inactive; HPGD inh: inactive; 12-hLO inh: inactive

How did CCCc1cc(C(N)=O)c(NC(=O)c2ccoc2C)s1 do in these assays?
Lamin A splicing: inactive; PNC inhibitor: inactive; ALDH1A1 block: 17.8µM; HPGD inh: inconclusive; 12-hLO inh: inactive

How did COc1ccc(-c2nnc(SCC(=O)N3CCc4ccccc4C3)o2)cc1 do in these assays?
Lamin A splicing: inactive; PNC inhibitor: inactive; ALDH1A1 block: inconclusive; HPGD inh: inconclusive; 12-hLO inh: inactive

What do the screens show for `COc1ccc(Cl)cc1NC(=O)Cn1cnc2c1c(=O)n(C)c(=O)n2C`?
Lamin A splicing: inactive

What do the screens show for `Cc1ccc(O)c(-c2cc(-c3ccccc3F)[nH]n2)c1`?
Lamin A splicing: inactive; PNC inhibitor: inactive; ALDH1A1 block: inactive; HPGD inh: 4.5µM; 12-hLO inh: inactive

Results for Cc1ccc(NC(=O)Nc2cccs2)c(Cl)c1 ?
Lamin A splicing: inconclusive; PNC inhibitor: inconclusive; ALDH1A1 block: inactive; HPGD inh: inactive; 12-hLO inh: inconclusive

How did CCOc1ccccc1NC(=O)c1cc(SC)ccc1Cl do in these assays?
ALDH1A1 block: inactive

What do the screens show for `Cc1nc(-n2ncc(C#N)c2N)c2c3c(sc2n1)CCC3`?
Lamin A splicing: inactive; PNC inhibitor: inactive; ALDH1A1 block: inactive; HPGD inh: inactive; 12-hLO inh: inactive
